High-throughput results (PubChem BioAssay)
The list is not random: actives were taken first. Their share in the collection is about 5.2%.
NadD block: inhibitors of Staphylococcus aureus NadD | purified NadD enzyme, colorimetric absorbance read-out | inhibition, % at 20 µM | 360,000 compounds, 0.78% hits; in the data active = inhibition above about 26%
esBAF inh: blocks esBAF chromatin remodeling in mouse ES cells | 350,000 compounds, 2% hits | reporter increase, % at 12.5 µM | Bmi1-luciferase knock-in reporter, 24 h; 100% = twice the neutral-well signal; in the data active = activation above about 40%;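 note: a rise in the Bmi1 reporter signal indicates esBAF inhibition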
SMARCA2 activ: increases SMARCA2 function in MMTV reporter cells; MG213 cells, MMTV-luciferase reporter, dexamethasone, overnight; activation, % at 9.1 µM; 370,000 compounds, 1% hits; AID 652017; in the data active = activation above about 7.8%
SKN-1 block: blocks SKN-1 activity in C. elegans. C. elegans VP596 Pgst-4::GFP/RFP ratio, acrylamide-induced, 24 h. inhibition, % at 21.8 µM. 360,000 compounds, 0.49% hits. AID 624304;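 active = interference check ratio from 0.5 to 1.5 plus GFP to RFP signal ratio inhibition reaching or exceeding a fixed threshold, cut at about 30% in these data, passing the limit was not always enough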
Vif inh: HIV Vif inhibition; HEK293T cells, Vif self-association by quenched fluorescence, imaging, 24 h; inhibition, % at 7.49 µM; 340,000 compounds, 0.35% hits; AID 602346; in the data active = inhibition above about 50%, passing the limit was not always enough
NR3A LBD binder: modulators (binders) of human NR3A ligand-binding domain; NR3A LBD differential scanning fluorimetry, Tm shift; 0% = protein alone, 100% = glycine-bound protein; AID 1259313; 340,000 compounds, 2.5% hits; Tm shift relative to glycine control, % at 25 µM;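 active = melting temperature shift of at least 10% of the positive control shift, at one fixed dose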
Numbers stand for hits; . = inactive; / = no result given.

SMILES | NadD block | esBAF inh | SMARCA2 activ | SKN-1 block | Vif inh | NR3A LBD binder
CCCCNc1cc(=O)oc2ccccc12 | . | . | . | 30 | . | .
CCN(CC)c1ccc2cc(-c3nc4ccccc4[nH]3)c(=O)oc2c1 | . | . | / | . | / | .
COc1cccc(C(=O)Oc2cc3c4c(c2)C(C)=CC(C)(C)N4C(=O)C3=O)c1 | . | . | . | . | . | .
O=c1[nH]c2ccccc2nc1-c1c[nH]c2ccccc12 | . | . | . | . | . | 39.0
CCC(=O)Nc1ccc(/C(C)=N\NC(=O)c2ccc(C)s2)cc1 | . | . | . | . | . | 22
O=C(Nc1ccc(NC(=O)c2cc3ccccc3o2)cc1)c1ccc2c(c1)OCCO2 | . | / | . | . | . | 21
Cc1cc2cc(CNC(=O)c3ccco3)ccc2n1C | . | . | . | 48.9 | . | .
COCCn1c(COc2ccccc2)nnc1SCC(N)=O | . | . | . | . | 60.3 | .
COc1ccccc1NC(=O)CC1C(=O)NCCN1C(=O)Nc1ccc(Cl)c(Cl)c1 (stereo not given) | . | . | . | . | . | 12
CSc1ccccc1NC(=O)C(=O)c1c[nH]c2ccccc12 | . | / | . | . | . | 21
CCc1cccc(NC(=O)c2ccc(NS(=O)(=O)c3c(C)noc3C)cc2)c1 | . | . | . | . | . | 29
OCCOCCNc1ncnc2c1cnn2-c1ccccc1 | . | . | 7.8 | . | . | .
O=C1c2ccccc2C(=O)N1N(c1ccccc1)c1ccccc1 | . | . | . | . | . | 16
CO[C@H]1CN(C)C(=O)c2ccc(NC(C)=O)cc2OC[C@@H](C)N(C(=O)c2ccccc2)C[C@@H]1C | / | . | / | / | / | /
C/C(=N\Nc1ccccn1)c1ccc(C(C)C)cc1 | . | 64 | . | . | . | .
CCOC(=O)C(=O)N(Nc1ccc(C)cc1)c1ccc(C)cc1 | . | / | . | . | . | 11
CC(C)(C)c1ccc(OCC(=O)N/N=C/c2cc(Br)ccc2OC(=O)c2ccco2)cc1 | . | . | . | . | . | 22.8
Cc1[nH]c(=S)[nH]c(=O)c1Cc1c(O)ccc2ccccc12 | . | . | . | . | . | .
Cc1cc(C)n(-c2ccc(C(=O)Nc3ccc4c(c3)OCO4)cc2)n1 | . | 67.8 | . | . | . | .
O=[N+]([O-])c1ccc(/C=C/C2=NN(c3ccccc3)C(c3ccco3)C2)cc1 (stereo not given) | . | . | . | . | / | 263
CCCOc1cc(N)ccc1C(=O)OCCN(CC)CC | . | . | . | . | . | .
CCCN1C[C@@H](C)[C@H](OC)CN(C)C(=O)c2cc(NC(=O)C3CCOCC3)ccc2OC[C@@H]1C | / | . | / | / | / | /
C[C@H]1CN([C@@H](C)CO)C(=O)c2cc(Br)cnc2O[C@@H]1CN(C)CC1CCOCC1 | / | . | / | / | / | /
COCCNC(=O)C[C@H]1C[C@@H]2c3cc(NS(=O)(=O)c4ccccc4)ccc3O[C@@H]2[C@H](CO)O1 | / | . | / | / | / | /
COc1ccccc1/C=C(/C(=O)OCC(N)=O)c1ccccc1 | . | . | . | . | . | .
SMILES | NadD block | esBAF inh | SMARCA2 activ | SKN-1 block | Vif inh | NR3A LBD binder
Cc1noc(C(=O)Nc2ccc(F)c(Cl)c2)c1Cl | . | 49 | . | . | . | .
Cc1noc(C)c1S(=O)(=O)Nc1ccc2c(c1)C(=O)N([C@@H](C)CO)C[C@H](C)[C@H](CN(C)S(=O)(=O)c1cccs1)OCCCC[C@@H](C)O2 | / | . | / | / | / | /
COc1ccc(NC(=O)Nc2ccc3c(c2)[C@H]2C[C@H](CC(=O)NCc4ccccn4)O[C@@H](CO)[C@H]2O3)cc1 | / | . | / | / | / | /
O=C(NCc1ccccc1)c1c[nH]c2ccc(S(=O)(=O)Nc3ccc4c(c3)OCCO4)cc2c1=O | . | . | . | . | . | 12
Cc1ccc(O)c(C2=Nc3ccccc3N=C(c3ccc([N+](=O)[O-])cc3)C2)c1 | . | / | . | . | . | .
CCCCN(CC)CCNC(=O)c1cc2c(=O)n(CC)c3ccccc3c2s1 | . | . | . | . | . | .
Cc1cccc(C(=O)NC2CCCCCCC2)c1 | . | 65 | . | . | . | .
COc1ccc(-n2nnnc2SC(C)C(N)=O)cc1 (stereo not given) | . | . | . | . | . | .
CCc1ccc(C2C(C#N)=C(N)SC(N)=C2C#N)s1 | . | . | / | . | 76.9 | .
CS(=O)(=O)NN1C(=O)c2ccccc2NC1c1cc2ccccc2nc1Cl (stereo not given) | . | 89.3 | . | . | . | .
Cc1noc(C)c1S(=O)(=O)Nc1ccc(C(=O)Nc2ccc(OC(F)(F)F)cc2)cc1 | . | . | . | . | . | 12
Cc1ccc(F)cc1CNC(=O)C1CCC(=O)N(CCCN2CCCC2=O)C1 (stereo not given) | . | . | . | . | . | 13
CCN(CC)c1ccc(N=Nc2ncn[nH]2)cc1 | . | / | . | 46 | . | .
O=C(NCc1ccccc1)c1c[nH]c2ccccc2c1=O | . | . | . | . | . | .
O=C(CCNC(=O)c1ccc(Br)cc1)NCc1ccccc1F | . | . | . | . | . | .
CCCCCCCCNC(=O)C(CCC(=O)OCc1ccccc1)NC(C)=O (stereo not given) | . | . | . | 53.2 | . | .
CSc1ccccc1NC(=O)c1noc2c1CCC2 | . | 47.7 | . | . | . | .
C[C@@H]1CCCCO[C@H](CN(C)C(=O)Nc2ccc3c(c2)OCO3)[C@@H](C)CN([C@@H](C)CO)C(=O)c2cc(NS(=O)(=O)c3cccs3)ccc2O1 | / | . | / | / | / | /
CCOC(=O)c1sc(NC(=O)C2CC2)cc1C | . | . | . | . | / | .
COc1ccc2oc(=N)c(C(=O)Nc3cccc(C)c3C)cc2c1 | . | 80 | . | . | . | .
Cc1nnc(NC(=O)c2cc(-c3ccco3)nc3ccccc23)s1 | . | . | . | . | . | /
COCC(=O)Nc1ccc2c(c1)[C@@H]1C[C@H](CC(=O)NCc3ccccn3)O[C@H](CO)[C@@H]1O2 | / | . | / | / | / | /
O=C(/C=C/c1ccc(Cl)cc1)NC(=S)Nc1ccc(NC(=O)c2ccco2)cc1 | . | / | . | . | . | 34
CCCN(C)C[C@H]1OCCCC[C@@H](C)Oc2ccc(NC(=O)Nc3ccc(F)cc3)cc2C(=O)N([C@H](C)CO)C[C@@H]1C | / | . | / | / | / | /
CCOc1ccc(C=NNc2ccc(S(=O)(=O)Nc3ccccc3C(=O)O)cc2[N+](=O)[O-])cc1OC | . | / | / | . | . | 15
CN(CCc1cnn(C)c1)C(=O)CCc1nnc(CCCc2ccccc2)o1 | . | / | . | . | . | .
Cc1ccc(NCc2ccccc2O)cc1C | . | 68 | . | . | . | .
C[C@@H]1CCCCO[C@@H](CN(C)S(=O)(=O)c2cccs2)[C@H](C)CN([C@H](C)CO)C(=O)c2cc(NC(=O)Nc3ccccc3)ccc2O1 | / | . | / | / | / | /
O=C(N=Nc1c(O)[nH]c2ccccc12)c1cc(-c2ccc(F)cc2)n[nH]1 | . | / | . | . | . | 19
CC(C)NC(=O)Nc1cccc2c1O[C@H](CN(C)S(=O)(=O)c1cccs1)[C@@H](C)CN([C@@H](C)CO)C2=O | / | . | / | / | / | /
